# “And” between values parts separate entries of the source, which are not always exact repeats. Equal values may be shown once. The source made the active and inactive calls.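 Rule for the calls, unless noted: active = compounds whose cell count with miR-34 switched on is under 0.7 times the count with it off; inactive = the rest.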
# Tests used:
# [1] = sensitizers of A549 cells to miR-34 induction, primary screen, imaging, A549 dox-inducible miR-34, nuclei and caspase counts (AID 1347080); settings: A549 miR-34 inducible, Hoechst nuclei count, 48 h; note: test concentration not given here
# [2] = viability rescue of complex I mutant cybrids, primary screen, cell-based, galactose medium, ATP luminescence (AID 1645843;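 active = z-score of at least 1.8 in each of two replicates, scored against plate mean and spread of sample wells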;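 note: positive z means more ATP and so rescue of galactose-driven cybrid death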); settings: complex I mutant cybrid cells, 72 h, stronger effect = higher value
# [3] = stronger effect = lower value, cell number ratio, induced over uninduced
# [4] = measured here: relative caspase fold change +Dox/-Dox
# [5] = measured here: total cells with miR-34 induction, stronger effect = lower value
# [6] = measured here: total cells without miR-34 induction
SMILES,"fold change [1, 3]","fold change [1, 4]","cell count [1, 5]","cell count [1, 6]",z-score [2]
C=C1C(=CC=C2CCC[C@@]3(C)C2CCC3C(C)C=CC(O)C2CC2)CC(O)CC1O (stereo not given in full),1.02 (inactive),1.9,9990,9800,-1.44 (inactive)
CC(=O)C1CCC2C3CCC4=CC(=O)CC[C@]4(C)C3CC[C@]12C (stereo not given in full),0.861 (inactive),1.42,7200,8360,-0.365 (inactive)
O=C1NC(=O)c2c1c(-c1ccccc1)cc1[nH]c3ccc(O)cc3c21,0.992 (inactive) and 1.16 (inactive),0.466 and 1.08,2060 and 2860,2080 and 2470,-1.27 (inactive) and -0.655 (inactive)
O=C1NC(C(=O)O)CS1 (stereo not given),0.93 (inactive),1.73,9590,10300,1.05 (inactive)
O=C(OC1C(Oc2ccccc2COC(=O)C2(O)C=CCCC2=O)OC(CO)C(O)C1O)c1ccccc1 (stereo not given),0.897 (inactive),1.99,1640,1830,-1.2 (inactive)
CNC(=O)[C@H]1O[C@@H](n2cnc3c(NCc4ccc(I)cc4)nc(Cl)nc32)[C@H](O)[C@@H]1O,1.02 (inactive),1.05,5610,5510,1.29 (inactive)
C[C@]12CC(O)C3C(CCC4=CC(=O)CC[C@@]43C)C1CCC2C(=O)CO (stereo not given in full),0.859 (inactive),2.3,7080,8240,0.21 (inactive)
C=CC1=C(C(=O)O)N2C(=O)C(NC(=O)C(=NOCC(=O)O)c3csc(N)n3)C2SC1 (stereo not given),0.923 (inactive),0.894,8710,9440,0.065 (inactive)
CCOC(=O)O[C@]1(C(=O)OCCl)CCC2C3CCC4=CC(=O)C=C[C@]4(C)C3C(O)C[C@@]21C (stereo not given in full),0.961 (inactive),1.35,6110,6360,0.71 (inactive)
O=C1c2cccc3c2C(CCC3)CN1C1CN2CCC1CC2 (stereo not given),1.56 (inactive),0.609,5340,3420,-0.005 (inactive)
CC1(C)SC2C(N=CN3CCCCCC3)C(=O)N2C1C(=O)O (stereo not given),0.941 (inactive),1.42,9640,10200,0.33 (inactive)
CC(=O)[C@@]1(O)CCC2C3CC(C)C4=CC(=O)CC[C@]4(C)C3CC[C@@]21C (stereo not given in full),0.817 (inactive),0.742,7720,9450,-0.04 (inactive)
CC=CC(=O)N(CC)c1ccccc1C,0.962 (inactive),1.8,9730,10100,0.595 (inactive)
CC[C@]1(O)CC2CN(CCc3c([nH]c4ccccc34)[C@@](C(=O)OC)(c3cc4c(cc3OC)N(C)C3[C@@](O)(C(N)=O)C(O)[C@]5(CC)C=CCN6CC[C@]43C65)C2)C1 (stereo not given in full),0.722 (inactive),1.09,1070,1480,-1.19 (inactive)
COC(=O)C[C@](O)(CCCC(C)(C)O)C(=O)OC1C(OC)=C[C@]23CCCN2CCc2cc4c(cc2C13)OCO4 (stereo not given in full),0.85 (inactive),0.957,1590,1870,-1.86 (inactive)
CC(C)OC(=O)CCCC=CCC1C(O)CC(O)C1CCC(O)CCc1ccccc1 (stereo not given),1 (inactive),2.41,9620,9620,-1.17 (inactive)
